{
  "source": "PubChem BioAssay AID463187",
  "about": "(University of Pittsburgh Molecular Library Screening Center, 2010)",
  "note": "Among all 220,000 compounds or so, about 1,500 (0.68%) were called active.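 The calls were made as follows: active = Hck-Nef kinase inhibition above about 50% (limit read from the data); inactive = inhibition below that limit.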 The sample as a whole holds a higher share of actives than the screen did.",
  "data": [
    {"target": "Tyrosine-protein kinase HCK (Homo sapiens) (UniProt P08631)", "sequence (P08631 whole entry, looked up)": "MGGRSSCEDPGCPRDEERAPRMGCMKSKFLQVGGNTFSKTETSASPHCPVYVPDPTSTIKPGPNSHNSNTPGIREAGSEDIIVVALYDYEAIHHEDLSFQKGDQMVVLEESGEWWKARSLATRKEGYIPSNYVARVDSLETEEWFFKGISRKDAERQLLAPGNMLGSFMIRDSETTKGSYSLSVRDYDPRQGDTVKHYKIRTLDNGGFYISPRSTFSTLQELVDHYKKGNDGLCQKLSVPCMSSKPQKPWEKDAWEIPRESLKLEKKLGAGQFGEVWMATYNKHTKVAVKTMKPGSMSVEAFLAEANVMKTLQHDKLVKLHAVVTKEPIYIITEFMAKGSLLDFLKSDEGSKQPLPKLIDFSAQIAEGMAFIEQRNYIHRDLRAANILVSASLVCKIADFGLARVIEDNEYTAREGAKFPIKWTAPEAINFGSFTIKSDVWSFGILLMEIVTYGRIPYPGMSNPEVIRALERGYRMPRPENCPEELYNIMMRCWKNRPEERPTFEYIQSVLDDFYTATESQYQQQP", "test": "inhibitors of Nef-activated human Hck kinase, primary screen, biochemical, Z-Lyte FRET, 384-well, Hck-YEEI (AID 463187);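 also: 0% = DMSO with Hck plus Nef and 100% = Hck alone without Nef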", "conditions": "Recombinant Hck-YEEI plus Nef, Z-Lyte FRET kinase assay; at 20 µM; hits give high values", "values": [
      {"molecule": "CCOc1ccc(CCNC(=O)C2=C(C)C(=O)OC23CCC(C)CC3)cc1OCC", "note": "(stereo not given)", "inhibition": "25.3% (inactive)"},
      {"molecule": "CC(=O)NC1C(OCc2ccccc2)OC(COC(C)=O)C(OC(C)=O)C1OC(C)=O", "note": "(stereo not given)", "inhibition": "0.438% (inactive)"},
      {"molecule": "CCCc1nc2ccccc2c(C(=O)OCC(=O)c2ccc3c(c2)NC(=O)CO3)c1CC", "inhibition": "-1.08% (inactive)"},
      {"molecule": "CC(=O)c1cccc(NC(=O)c2ccncc2)c1", "inhibition": "-1.38% (inactive)"},
      {"molecule": "Cn1cnnc1Sc1ccc(CN2CCN(C3CCCC3)C(CCO)C2)o1", "note": "(stereo not given)", "inhibition": "-5.92% (inactive)"},
      {"molecule": "CCOc1ccc(-c2n[nH]c(C)c2-c2ccccn2)c(O)c1", "inhibition": "-15.5% (inactive)"},
      {"molecule": "O=C(COc1ccccc1F)NNC(=O)c1ccc(N2CCCCC2)c([N+](=O)[O-])c1", "inhibition": "2.35% (inactive)"},
      {"molecule": "CC(=O)NC(=S)NNC(=O)c1ccc(Br)cc1", "inhibition": "-1.36% (inactive)"},
      {"molecule": "COc1ccc(C(=O)n2nc(-c3ccc(C)cc3)nc2N)cc1OC", "inhibition": "-1.4% (inactive)"},
      {"molecule": "N/C(=N\\S(=O)(=O)c1cc(C(F)(F)F)cc(C(F)(F)F)c1)c1cccs1", "inhibition": "-0.264% (inactive)"},
      {"molecule": "CCc1ccc(NC(=O)N[C@H](C(=O)O)C(C)CC)cc1", "note": "(stereo not given in full)", "inhibition": "-2.07% (inactive)"},
      {"molecule": "O=C(NCc1ccco1)c1nn2cccnc2c1Cl", "inhibition": "20.7% (inactive)"},
      {"molecule": "Cc1ccc(S(=O)(=O)c2c(N)n(C)c3nc4ccccc4nc23)cc1", "inhibition": "52.7% (active)"},
      {"molecule": "O=C(CSc1cccc2cccnc12)N/N=C/c1cccnc1", "inhibition": "51.3% (active)"},
      {"molecule": "Cc1ccc(/C=C/C(=O)Nc2ccc([N+](=O)[O-])c(NC(=O)/C=C/c3ccc(C)o3)c2)o1", "inhibition": "79.2% (active)"},
      {"molecule": "Cc1ccc(N(CC(=O)Nc2cc(C)cc(C)c2)S(=O)(=O)c2cccc3nonc23)cc1", "inhibition": "2.67% (inactive)"},
      {"molecule": "CCOc1cc(C2C(C(=O)OC)=CN(C3CCCC3)C=C2C(=O)OC)cc(Br)c1O", "inhibition": "1.91% (inactive)"},
      {"molecule": "C=CCn1c(=N)n(CC(O)COc2ccc(OC)cc2)c2ccccc21", "note": "(stereo not given)", "inhibition": "16% (inactive)"},
      {"molecule": "CC(=O)Nc1cc2ccc(OC(C)=O)cc2oc1=O", "inhibition": "23.3% (inactive)"},
      {"molecule": "COC(=O)CN1C(=S)N(c2ccccc2)C(=O)C1CC(=O)Nc1ccc(Cl)cc1", "note": "(stereo not given)", "inhibition": "2.46% (inactive)"},
      {"molecule": "O=C(Nc1ccc(S(=O)(=O)Nc2nccs2)cc1)c1cc(-c2ccncc2)nc2ccccc12", "inhibition": "75% (active)"},
      {"molecule": "CC(=O)Nc1ccc(Nc2c3ccccc3nc3ccccc23)cc1", "inhibition": "12.8% (inactive)"},
      {"molecule": "COc1ccc(C(=O)n2nc(-c3ccc(Cl)cc3)nc2N)cc1OC", "inhibition": "81.4% (active)"},
      {"molecule": "O=C(N/N=C/c1ccco1)c1ccc(NC(=O)C2CC2)cc1", "inhibition": "1.97% (inactive)"},
      {"molecule": "COC(=O)COc1ccc2oc(=O)cc(C)c2c1", "inhibition": "1.26% (inactive)"}
    ]}
  ]
}
